Screening results from PubChem.
D2 ag-1 – HTS Assay for Allosteric Agonists of the Human D2 Dopamine Receptor: Primary Screen for Agonists; D(2) dopamine receptor (Homo sapiens), P14416; HEK293 T-REx D2 cells, calcium flux agonist mode; activation, % at 2 µM; actives 0.53% (n = 340,000); AID 485358, 2010;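 active means activation over 3 SD above normal in the single-dose calcium agonist read, cut at about 30% in these data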; further: 0% is about no effect
Target sequence (P14416 whole entry, looked up): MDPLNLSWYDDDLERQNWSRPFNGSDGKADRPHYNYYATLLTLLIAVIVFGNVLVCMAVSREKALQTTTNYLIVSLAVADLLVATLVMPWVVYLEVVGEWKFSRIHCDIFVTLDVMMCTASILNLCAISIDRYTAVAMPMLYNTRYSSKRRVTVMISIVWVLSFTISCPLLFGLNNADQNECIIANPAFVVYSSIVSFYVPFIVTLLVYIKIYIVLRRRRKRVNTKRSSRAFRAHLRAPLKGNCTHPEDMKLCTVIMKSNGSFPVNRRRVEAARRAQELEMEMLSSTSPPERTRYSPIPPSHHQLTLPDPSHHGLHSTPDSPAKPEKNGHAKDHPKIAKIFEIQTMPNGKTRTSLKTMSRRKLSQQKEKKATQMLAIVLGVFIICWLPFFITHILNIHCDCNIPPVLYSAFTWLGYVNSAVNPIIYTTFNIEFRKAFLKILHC
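Agonism is scored from calcium flux in a force-coupled, inducible HEK293 cell line expressing D2, read kinetically for 180 s after compound addition against dopamine controls.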
D2 PAM-1 – Beta-Arrestin HTS for Positive Allosteric Modulators of the Human D2 Dopamine Receptor: Potentiators; actives 0.23% (n = 360,000); D(2) dopamine receptor (Homo sapiens), P14416; potentiation, % (test concentration not listed); DiscoveRx D2 beta-arrestin cells, luminescence, 90 min; 100% = 57 uM dopamine signal; in the data active means potentiation above about 50%; inconclusive means mostly about 30% to 49%
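PathHunter D2 cells, attached overnight at 37 deg C, received compound in DMSO plus dopamine at EC20 (50 nM final) for 90 min at 37 deg C. Beta-arrestin recruitment was read as luminescence after 1 h with detection reagent at ambient temperature.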
D2 antagonist – HTS Assay for Allosteric Antagonists of the Human D2 Dopamine Receptor: Primary Screen for Antagonists | D(2) dopamine receptor (Homo sapiens), P14416 | HEK293 TREx D2 cells, calcium flux, dopamine EC80 | inhibition, % at 10 µM | actives 2% (n = 340,000); in the data active means inhibition above about 30%; inactive means below that, where a call was filed; further: 0% is about no effect
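In this primary screen, negative modulation is detected by tracking calcium flux after an EC80 dopamine challenge in inducible HEK293 T-REx D2 cells preexposed to test compound for 180 s.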
D2 ag-2 – Beta-Arrestin HTS for Positive Allosteric Modulators of the Human D2 Dopamine Receptor: Agonists | DiscoveRx PathHunter D2 beta-arrestin, luminescence, 90 min; 100% = 57 uM dopamine signal | activation, % (concentration not given with the values) | actives 0.084% (n = 360,000) | AID 624465, 2012; in the data active means activation above about 40%; inconclusive means between about 15% and that limit
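Agonist mode: compounds alone added to overnight-plated D2 PathHunter cells for 90 min at 37 C, with 57 uM final dopamine (EC100) defining full response. Beta-arrestin recruitment detected by chemiluminescent reagent, read after 1 h at ambient temperature.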
D2 PAM-2 – HTS Assay for Positive Allosteric Modulators of the Human D2 Dopamine Receptor: Primary Screen for Potentiators; HEK293 T-REx D2, calcium flux, EC20 dopamine potentiation; potentiation, % at 10 µM; actives 0.34% (n = 340,000); AID 485347, 2010;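 active means potentiation over 3 SD above the plate norm, cut at about 30% in these data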; further: 0% is about no effect
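Using a no-wash calcium dye in inducible, force-coupled HEK293 Trex cells expressing D2, we tracked fluorescence each second for 180 s after compound, then for 180 s after EC20 dopamine to detect augmented signalling.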
Starred values were filed as active, the others as inactive; ? = inconclusive; . = no result shown. An excerpt weighted towards active compounds, which were near 2.4% of everything screened.

SMILES	D2 ag-1	D2 PAM-1	D2 antagonist	D2 ag-2	D2 PAM-2
CC1(Oc2ccc(-n3ccnc3)cc2)CCN(Cc2cccn2-c2nccs2)C1 (stereo unspecified)	.	-5.2	.	-3.5	.
CCCSc1ccc([C@@H]2[C@@H]3C(=O)N(C)C(=O)[C@@H]3[C@]3(C(=O)OC)CCCCN23)cc1OC	1.5	-11.1	35.5*	-1.5	3.6
Cc1cc(F)c(F)c(C(=O)N2CCC(C)CC2)c1Cl	-0.5	0.0	31.8*	1.4	-10.4
COc1cccc(Cn2nnc(C(=O)NCc3ccc(Cl)cc3Cl)c2N)c1	1.4	.	.	.	-5.3
COc1ccc(OC)c(C2C3CN(C(C)C)CC=C3C(C#N)=C(N)C2(C#N)C#N)c1 (stereo unspecified)	3.5	-49.2	-7.0	-6.1	-14.6
CCN1CCN(CCC(=O)Nc2cc(C)ccc2C)CC1	0.1	-4.2	20.8	1.6	5.9
COc1ccc(OC)c(-c2cc(C(=O)Nc3cnn(Cc4ccc(Cl)cc4Cl)c3)no2)c1	0.9	.	.	.	-6.9
CSc1nc2ccc(NC(=O)c3ccc(F)c(F)c3)cc2s1	2.3	-4.6	-11.0	-2.1	-4.8
O=C(CCc1ccc(Oc2cc([N+](=O)[O-])cc([N+](=O)[O-])c2)cc1)N1CCCCC1	-0.6	57.6*	-20.8	?	9.4
CC(NC(=O)CSc1nc(-c2cccc(Cl)c2)nc2cc(=O)[nH]n12)c1nc2ccccc2n1C (stereo unspecified)	0.2	.	.	.	15.5
CC1=CS/C(=C(/C#N)C(=O)NCc2ccco2)N1c1ccccc1	-0.4	-6.7	30.5*	-4.7	-0.5
OC1(c2cccs2)CN(c2ccc(Br)cc2)C2=[N+]1CCCS2 (stereo unspecified)	6.0	-17.3	2.3	-3.6	-19.1
COc1ccc(C(=O)NCc2ccco2)cc1S(=O)(=O)N1CCOCC1	0.4	-2.8	10.3	-2.3	-6.9
COc1ccc2c(c1)c1c(c(=O)n(-c3cccc(Cl)c3)c(=O)n1CC(=O)NCC1CCCO1)n2C (stereo unspecified)	0.7	.	.	.	-5.0
COC(=O)c1cc2c(cc1NC(=O)c1c(C)nn(-c3ccc(C)cc3)c1-n1cccc1)OCO2	-0.7	.	.	.	-5.4
Cc1nc(SCC(=O)NCc2ccco2)c2c3c(sc2n1)CCCC3	1.3	-5.4	36.3*	-3.4	0.6
COc1cc(OC)cc(C(=O)NC2CC(C)(C)NC(C)(C)C2)c1	-1.6	-14.0	82.5*	-1.2	18.3
Cc1ccc(NC(=S)N2CCN(Cc3ccccc3)CC2)cc1	-0.5	-8.9	-13.5	1.7	.
Cc1nnc(SCc2cc(=O)oc3cc(O)ccc23)n1Cc1ccccc1	-0.3	-4.9	30.3*	0.2	4.9
CCN(CC)CCCNC(=O)C(C)Sc1nc(-c2ccccc2)cc(C(F)(F)F)n1 (stereo unspecified)	-0.2	-10.5	31.2*	-2.7	-8.3
CCN1CCN(C(=O)c2ccc3c(c2)N(Cc2ccccc2)C(=O)c2ccccc2S3=O)CC1 (stereo unspecified)	0.6	-15.1	27.4	-3.1	-21.9
Clc1ccc(OCCCCN2CCc3ccccc3C2)cc1	-0.1	-8.3	91.0*	-4.2	-37.5
COc1ccc(Cl)cc1NC(=O)CSc1nnc(CN2CCOCC2)n1-c1ccc(Cl)cc1	0.8	-23.8	75.9*	-1.9	-24.0
COc1cc(OC)cc(C(=O)N2CCC(N3CCCCCC3)CC2)c1	-0.5	-8.1	2.6	-0.6	38.0*
CN(C)c1ccc(O)c2c1CC1CC3[C@@H](N(C)C)C(=O)C(C(N)=O)C(=O)[C@]3(O)C(=O)C1C2=O (stereo partly specified)	.	60.9*	.	?	.
CC(C)c1cnc2c(c1SCC(=O)N1CCCCC1)c(=O)n(C)c(=O)n2C	-0.5	.	.	.	-8.3
C=CCN1C(=O)/C(=C/c2ccc(O)c(OC)c2)S/C1=N/c1nccs1	44.9*	3.9	-10.4	9.7	2.6
COc1cccc(C2CC(=O)Nc3c2c(=O)[nH]c2ncnn32)c1OC (stereo unspecified)	.	.	.	.	1.9
